Reference: paper PMC5540273 (PLoS ONE, 2017)

What follows are molecules tested on SLK. Conditions: concentration: 1 μM,replicates: in singlicate; n = 1.
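Also: KINOMEscan kinase panel screen.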

Row | SMILES | %Inh
1 | Cc1ccn2nc(-c3ccc(F)cc3)c(-c3ccncc3)c2c1.Cl [GW457859] | 2%
2 | CS(=O)c1ccc(-c2coc3ccc(-c4n[nH]c(=O)o4)cc23)cc1 (stereo not drawn) | 9%
3 | C[C@@H](Oc1cc(-n2cnc3cc(-c4cnn(C)c4)ccc32)sc1C(N)=O)c1ccccc1Cl [GSK580432] | 99.7%
4 | CN1CCN(CCCNc2nccc(-c3c(-c4ccc(F)cc4)nn4cc(C(N)=O)ccc34)n2)CC1 [GW622475] | 63%
5 | C[C@@H](Oc1cc(-n2cnc3ccc(-c4ccncc4)cc32)sc1C(N)=O)c1ccccc1Cl [GSK483724] | 95.5%
6 | CS(=O)(=O)c1cccc(CNc2nc(Nc3ccc4c(c3)[C@@H]3C[C@@H]4CNC3=O)ncc2C(F)(F)F)c1 | 98.2%
7 | COc1cc(Nc2nccc(N3CCC(NC(=O)c4cccc(C#N)c4)C3)n2)cc(OC)c1OC (stereo not drawn) [GSK1379751] | 1%
8 | COc1cccc(OC)c1C(=O)Nc1cccc(-c2nn3ccccc3c2-c2ccnc(Nc3cccc(F)c3)n2)c1 [GSK361065] | 41%
9 | O=C(NOCC1CC1)c1cc(Br)c(F)c(F)c1Nc1ccc(I)cc1Cl | 3%
10 | CNC(=O)c1ccccc1Nc1nc(Nc2cccc(CS(C)(=O)=O)c2)ncc1C.O=CO [GSK1520489] | 99.9%
11 | C[C@@H]1CNc2c(sc3ccc4nc(-c5ccc(O)cc5)ccc4c23)C(=O)N1 | 0%
12 | O=C(Nc1cccc(Oc2ccc3nccn3n2)c1)Nc1cccc(C(F)(F)F)c1 | 0%
